In the library only some 19% were active in any assay of this set; here they are far more common.
Lassa entry inh – inhibitors of Lassa virus binding or cell entry; AID 540256; Lassa virus pseudotype entry inhibition, cell reporter; actives 1.2% (n = 300,000); Potency, µM (series often up to 37.9 µM), actives largely listed as inhibitors; calls by dose curve; tested in HEK293 cells; further: nearly all actives have a fitted effect of over 50% in size
Pf growth 96h – P. falciparum growth inhibition at 96 hours; Potency, µM (highest dose often 28.7 µM), usual class: inhibitors; actives 6.9% (n = 320,000); P. falciparum luciferase reporter growth, 96 h
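Infected RBCs, 2% Hct / 0.05% parasitemia final; luciferase-reporter P. falciparum; cpd 96 h, 37 C, 5% CO2; luciferase detection reagent; luminescence.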
Cycloheximide cs – counter-screen hit for Shiga toxin inhibitors, cycloheximide; max response, %; actives 12% (n = 300,000); cell reporter, cycloheximide protein synthesis inhibition counterscreen; AID 2314; in the data active means max response mostly above about 13%, no sharp cut-off; inactive means mostly below about 14%; further: read at 38.3 µM for the half of the compounds with a filed dose
Shiga toxin inh – Shiga toxin inhibition. Vero cells, Shiga toxin protein synthesis inhibition reporter. inhibition, % at 38.7 µM. actives 9.2% (n = 290,000). AID 2315; in the data active means inhibition mostly above about 28%, no sharp cut-off; inactive means mostly below about 43%
Pf growth 48h – inhibits P. falciparum growth in the first generation, 48 h; P. falciparum luciferase growth in erythrocytes, 48 h; Potency, µM (highest dose often 28.7 µM), actives largely listed as inhibitors; actives 5.9% (n = 310,000)
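First compound was added to culture medium, then infected red cells at 0.1% parasitemia and 2% hematocrit (final). After incubation at 37 C under 5% CO2, luciferase detection reagent was dispensed and light output recorded.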
Marburg entry inh – Marburg virus entry inhibition; Marburg virus pseudotyped entry inhibition, cell reporter; Potency, µM (series often up to 37.8 µM), actives largely listed as inhibitors; actives 1.8% (n = 300,000); AID 540276; calls by dose curve; tested in HEK293 cells
A number is an active result; n = inactive; u = inconclusive; x = no result shown; + = active, no number; [ ] = another dose, or the depositor's remark. Unless noted, the call rests on the fitted dose curve; in most records, active means well fitted inhibition curve with a large enough effect; inconclusive means small, poorly fitted or top-dose-only effect, or another doubt; inactive means no such curve, though single readings can be large or run the other way.

SMILES	Lassa entry inh	Pf growth 96h	Cycloheximide cs	Shiga toxin inh	Pf growth 48h	Marburg entry inh
COc1ccc(N(CC(=O)N2CCc3ccccc32)S(=O)(=O)c2c(C)n[nH]c2C)cc1	n	n	n	n	u	n
O=C(c1ccc(O)cc1)c1ccc(O)cc1O	u	n	n	n	n	u
C[C@H](NC(=O)[C@@H]1CSC2c3ccccc3C(=O)N21)C(=O)NC1CCCC1 (stereo not given in full)	x	n	n	n	n	x
COC(=O)c1cccc(NC(=O)/C=C/c2cccc([N+](=O)[O-])c2)c1	n	n	15	n	n	u
COc1ccc2c(c1)oc(=O)c1ccccc12	x	n	33	71	n	x
CNc1nnc(-c2ccc(OC)cc2)s1	x	n	33	78	n	x
COc1cccc(C(=O)Nc2cc3c(cc2N2CCCC2)n(C)c(=O)n3C)c1	n	11.7µM	n	n	n	n
S=C1NCN(Cc2ccco2)CN1Cc1ccco1	x	n	n	n	n	n
COCCc1nn2c(=O)cc(COC(=O)c3ccc(OC)c(OC)c3)nc2s1	n	x	x	x	x	x
N#Cc1cc2c(nc1SCc1ccccc1)CCCCC2	u	u	n	n	n	n
Cc1cc(C)c2cc(CN(CCO)Cc3nnnn3Cc3ccccc3)c(=O)[nH]c2c1	n	x	n	n	n	n
O=[N+]([O-])c1ccc(NCc2ccccc2)nc1	n	n	55	56	n	n
CC(C)C(c1nnnn1C1CCCC1)N1CCc2ccccc21 (stereo not given)	u	u	n	n	u	u
COC(=O)c1c(NC(=O)C2CCCCC2C(=O)O)sc2c1CCCCC2 (stereo not given)	x	n	40	84	n	n
O=C(CSc1nc(-c2ccco2)cc(C(F)(F)F)n1)NCC1CCCO1 (stereo not given)	n	n	n	n	u	u
Cc1cccc(-c2cc(C(=O)Nc3sc(C)c(C)c3C(N)=O)c3ccccc3n2)c1	n	u	n	n	n	u
COc1cccc(CNC(=O)c2ccc(C(=O)NCc3cccc(OC)c3)cc2)c1	n	n	n	n	n	n
O=C(Cn1c(=O)n(Cc2ccco2)c(=O)c2c3c(sc21)CCCCC3)Nc1ccccc1	n	12µM	n	n	u	n
O=C(Nc1cc(Cl)cc(Cl)c1)c1cnn2cccnc12	n	n	n	n	n	n
C[C@@H]1CC=C[C@H]2[C@H]1C(=O)N(Cc1ccccc1)[C@H]2c1ccc2ccccc2c1	x	3.7µM	n	n	10.4µM	x
COc1ccc2c(c1)c(CC(=O)Nc1cc(C)cc(C)c1)c(C)n2C(=O)c1ccc(Cl)cc1	n	x	x	x	x	u
Cc1nn(Cc2ccc([N+](=O)[O-])cc2)c(=O)n1-c1cccc(F)c1	n	u	n	n	u	u
CCOC(=O)c1ccc2[nH]c3c(c2c1)CCCCC3=O	u	n[5.75 µM]	15.0	50.0	u	n
O=C(CSc1nc2ccccc2nc1N1CCCC1)Nc1ccc(Cl)cc1	x	n	n	n	u	x
CCCOc1ccc(N2C(=O)CC(SCC(N)C(=O)OCC)C2=O)cc1 (stereo not given)	x	u	n	n	u	x
SMILES	Lassa entry inh	Pf growth 96h	Cycloheximide cs	Shiga toxin inh	Pf growth 48h	Marburg entry inh
O=C(Nc1nc2c(F)cccc2s1)c1ccc(S(=O)(=O)N2CCOCC2)cc1	n	x	x	x	x	x
O=C(N/N=C/c1ccco1)c1cc(-c2ccccc2)n[nH]1	n	n	20	46	u	u
O=C(Nc1ccccc1N1CCN(C(=O)c2ccccc2)CC1)c1ccc([N+](=O)[O-])o1	n	n	n	n	u	u
CC(=O)N(c1ccccc1)C1CC(C)N(C(=O)c2ccccc2)c2ccccc21 (stereo not given)	n	n	n	x	n	u
CCOC(=O)c1[nH]c2ccc(Br)cc2c1NC(=O)CCN1CCOCC1	x	u	n	n	n	x
CCS(=O)(=O)c1nc(S(=O)(=O)c2ccc(Cl)cc2)c(N2CCc3ccccc3C2)s1	u	2.9µM	n	n	9.3µM	u
CC(C)(C)c1nnc(NC(=O)NS(=O)(=O)c2ccccc2)s1	n	n	23	n	n	u
O=C(Nc1ccccc1C(=O)NCc1cccnc1)c1ccc(Cl)cc1Cl	n	n	n	n	u	n
CC1(C)Cc2c(sc3[nH]c(=S)n(Cc4ccccc4)c(=O)c23)CO1	6.5µM	x	n	n	n	u
O=c1c(-c2ccccc2)c(O)nc(SCCN2CCOCC2)n1-c1ccccc1	n	n	n	n	n	n
Cc1ccc(S(=O)(=O)N2CCN(C(=O)c3cc4c(C)nn(-c5ccccc5C)c4s3)CC2)cc1	u	3.3µM	n	n	4.7µM	18µM
O=C(NCCc1cccc(Cl)c1)c1cccc([N+](=O)[O-])c1	n	n	21.5	n	n	n
COc1ccc(/C=N/Nc2nc(=O)[nH]nc2C)cc1[N+](=O)[O-]	n	u	n	n	n	n
COc1ccccc1C(=O)NC(C)c1cccc2ccccc12 (stereo not given)	n	n	n	n	u	u
CC(=O)c1cccc(S(=O)(=O)N(Cc2cc3cc4c(cc3[nH]c2=O)OCCO4)CC2CCCO2)c1 (stereo not given)	n	13µM	n	n	n	n
Cc1nc(NC(=O)c2ccc(Cl)cc2)sc1-c1csc(Nc2cccc(F)c2)n1	x	2.6µM	24	n	13µM	n
C[C@H](N)Cc1c[nH]c2ccc(O)cc12	x	x	x	x	x	n
CCN(CC)CCNC(=O)CCn1c(=S)[nH]c2cc3c(cc2c1=O)OCO3	n	n	n	n	n	n
COc1cc2[nH]c(=O)n(CCC(=O)NCCC(C)C)c(=O)c2cc1OC	n	x	n	n	x	n
CCn1c(SCc2nnc(-c3ccccc3)o2)nc2c1c(=O)n(C)c(=O)n2C	x	6.6µM	n	n	n	x
Cc1cc(C)c2nc(N3CCCC(C(=O)NCCCN4CCOCC4)C3)sc2c1 (stereo not given)	u	x	n	n	n	u
O=C(NCCc1cccc(Cl)c1)c1ccc(OC2CCN(Cc3ccccn3)CC2)cc1	x	u	50.7	52.5	n	x
Fc1cccc(COc2ccc(Nc3ncnc4sc(-c5cccs5)cc34)cc2Cl)c1	16µM	x	x	x	x	x
COc1cccc(OCc2cc(C(=O)N(Cc3ccccc3)CC3CC3)no2)c1	x	u	n	n	n	x
O=C1OC2(c3ccccc3)C3CCCC2C13	n	u	n	n	n	n
SMILES	Lassa entry inh	Pf growth 96h	Cycloheximide cs	Shiga toxin inh	Pf growth 48h	Marburg entry inh
Cc1ccc(NC(=O)c2cc(S(=O)(=O)N3CCc4ccccc43)ccc2F)cc1Cl	n	x	x	x	x	x
Nc1ccc(-c2nc3ccc([N+](=O)[O-])cc3[nH]2)cc1	u	u	63	n	n	u
CC(C)(C)C(=O)Nc1nnc(CCc2ccccc2)s1	n	n	50	81	n	u
CCOC(=O)CSC1=Nc2ccccc2C2=NC(CC(=O)NCc3ccc4c(c3)OCO4)C(=O)N12 (stereo not given)	n	n	n	n	4.15µM	n
COC(=O)c1cc(N=C(N)N=C(N)N)cc(C(=O)OC)c1	x	n	n	n	u	x
Cc1ccc2c(c1)c1ncnc(N3CCN(c4ccccc4)CC3)c1n2C	u	n	n	n	n	n
Cc1ccc(NC(=S)NNC(=O)c2c(Cl)c(C)nn2C)cc1	u	u	n	n	n	n
O=C(Nc1ccc(C(=O)N2CCOCC2)cc1)Nc1cccc(Cl)c1	n	u	44	65	n	u
